# Reference: ChEMBL document CHEMBL2218924, “A broad activity screen in support of a chemogenomic map for kinase signalling research and drug discovery” (Biochem J, 2013)
# Experiments:
# [1] = molecular target: T1, Ephrin type-B receptor 1 (Homo sapiens) (UniProt P54762); settings: at 10 µM
# T1 sequence (whole entry): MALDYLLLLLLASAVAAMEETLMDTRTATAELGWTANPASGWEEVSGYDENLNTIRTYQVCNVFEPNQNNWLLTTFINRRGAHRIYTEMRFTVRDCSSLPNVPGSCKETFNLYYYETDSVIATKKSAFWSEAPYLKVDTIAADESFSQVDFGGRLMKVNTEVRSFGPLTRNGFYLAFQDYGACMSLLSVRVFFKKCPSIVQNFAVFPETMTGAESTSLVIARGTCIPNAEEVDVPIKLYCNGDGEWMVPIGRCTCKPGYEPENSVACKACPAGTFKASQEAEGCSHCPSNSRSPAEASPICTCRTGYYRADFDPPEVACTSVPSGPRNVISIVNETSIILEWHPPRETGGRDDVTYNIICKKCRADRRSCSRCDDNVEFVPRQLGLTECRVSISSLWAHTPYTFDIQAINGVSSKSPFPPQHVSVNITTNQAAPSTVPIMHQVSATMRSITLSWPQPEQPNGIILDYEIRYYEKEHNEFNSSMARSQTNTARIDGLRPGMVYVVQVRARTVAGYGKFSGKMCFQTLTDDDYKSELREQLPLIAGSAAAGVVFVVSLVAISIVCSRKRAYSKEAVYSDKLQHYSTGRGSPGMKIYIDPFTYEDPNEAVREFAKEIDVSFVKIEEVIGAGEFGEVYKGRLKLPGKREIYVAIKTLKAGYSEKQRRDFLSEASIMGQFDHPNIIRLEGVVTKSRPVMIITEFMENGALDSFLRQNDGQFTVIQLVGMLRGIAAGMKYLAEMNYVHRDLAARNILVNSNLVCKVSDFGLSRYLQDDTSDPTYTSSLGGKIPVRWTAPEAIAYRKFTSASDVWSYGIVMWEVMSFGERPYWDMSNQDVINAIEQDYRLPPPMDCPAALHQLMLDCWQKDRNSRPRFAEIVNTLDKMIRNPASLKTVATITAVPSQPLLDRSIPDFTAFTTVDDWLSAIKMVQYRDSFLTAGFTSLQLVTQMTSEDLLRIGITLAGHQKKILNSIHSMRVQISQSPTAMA
# [2] = molecular target: T2, Ephrin type-B receptor 2 (Homo sapiens) (UniProt P29323); settings: at 1 µM
# T2 sequence (whole entry): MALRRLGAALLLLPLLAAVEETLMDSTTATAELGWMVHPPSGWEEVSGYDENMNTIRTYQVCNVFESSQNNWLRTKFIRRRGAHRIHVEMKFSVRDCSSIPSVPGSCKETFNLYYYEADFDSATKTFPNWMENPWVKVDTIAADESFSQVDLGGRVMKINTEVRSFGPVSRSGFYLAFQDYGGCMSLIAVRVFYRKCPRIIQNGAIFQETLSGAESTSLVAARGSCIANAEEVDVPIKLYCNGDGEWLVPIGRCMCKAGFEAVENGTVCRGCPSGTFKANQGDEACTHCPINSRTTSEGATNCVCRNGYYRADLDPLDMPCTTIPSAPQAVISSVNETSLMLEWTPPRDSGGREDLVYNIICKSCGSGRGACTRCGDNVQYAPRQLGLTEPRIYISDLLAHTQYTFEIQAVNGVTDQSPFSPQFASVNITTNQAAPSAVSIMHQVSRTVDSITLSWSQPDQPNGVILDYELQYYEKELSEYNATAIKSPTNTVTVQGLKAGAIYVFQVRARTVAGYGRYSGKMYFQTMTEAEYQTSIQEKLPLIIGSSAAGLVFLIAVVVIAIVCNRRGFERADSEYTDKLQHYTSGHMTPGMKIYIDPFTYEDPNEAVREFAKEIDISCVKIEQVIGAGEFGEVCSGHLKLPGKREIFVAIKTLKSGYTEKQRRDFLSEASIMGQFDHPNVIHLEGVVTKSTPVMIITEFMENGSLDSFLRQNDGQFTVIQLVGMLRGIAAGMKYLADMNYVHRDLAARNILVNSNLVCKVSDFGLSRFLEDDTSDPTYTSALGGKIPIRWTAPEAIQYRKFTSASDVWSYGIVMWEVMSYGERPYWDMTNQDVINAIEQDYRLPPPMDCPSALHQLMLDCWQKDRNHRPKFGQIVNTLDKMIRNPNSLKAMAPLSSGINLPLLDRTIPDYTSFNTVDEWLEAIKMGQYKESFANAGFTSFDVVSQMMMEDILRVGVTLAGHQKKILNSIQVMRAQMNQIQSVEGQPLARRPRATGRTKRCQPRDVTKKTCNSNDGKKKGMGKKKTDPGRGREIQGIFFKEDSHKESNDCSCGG
# [3] = molecular target: T2, Ephrin type-B receptor 2 (Homo sapiens); settings: at 10 µM
# [4] = molecular target: T3, Ephrin type-B receptor 3 (Homo sapiens) (UniProt P54753); settings: at 1 µM
# T3 sequence (whole entry): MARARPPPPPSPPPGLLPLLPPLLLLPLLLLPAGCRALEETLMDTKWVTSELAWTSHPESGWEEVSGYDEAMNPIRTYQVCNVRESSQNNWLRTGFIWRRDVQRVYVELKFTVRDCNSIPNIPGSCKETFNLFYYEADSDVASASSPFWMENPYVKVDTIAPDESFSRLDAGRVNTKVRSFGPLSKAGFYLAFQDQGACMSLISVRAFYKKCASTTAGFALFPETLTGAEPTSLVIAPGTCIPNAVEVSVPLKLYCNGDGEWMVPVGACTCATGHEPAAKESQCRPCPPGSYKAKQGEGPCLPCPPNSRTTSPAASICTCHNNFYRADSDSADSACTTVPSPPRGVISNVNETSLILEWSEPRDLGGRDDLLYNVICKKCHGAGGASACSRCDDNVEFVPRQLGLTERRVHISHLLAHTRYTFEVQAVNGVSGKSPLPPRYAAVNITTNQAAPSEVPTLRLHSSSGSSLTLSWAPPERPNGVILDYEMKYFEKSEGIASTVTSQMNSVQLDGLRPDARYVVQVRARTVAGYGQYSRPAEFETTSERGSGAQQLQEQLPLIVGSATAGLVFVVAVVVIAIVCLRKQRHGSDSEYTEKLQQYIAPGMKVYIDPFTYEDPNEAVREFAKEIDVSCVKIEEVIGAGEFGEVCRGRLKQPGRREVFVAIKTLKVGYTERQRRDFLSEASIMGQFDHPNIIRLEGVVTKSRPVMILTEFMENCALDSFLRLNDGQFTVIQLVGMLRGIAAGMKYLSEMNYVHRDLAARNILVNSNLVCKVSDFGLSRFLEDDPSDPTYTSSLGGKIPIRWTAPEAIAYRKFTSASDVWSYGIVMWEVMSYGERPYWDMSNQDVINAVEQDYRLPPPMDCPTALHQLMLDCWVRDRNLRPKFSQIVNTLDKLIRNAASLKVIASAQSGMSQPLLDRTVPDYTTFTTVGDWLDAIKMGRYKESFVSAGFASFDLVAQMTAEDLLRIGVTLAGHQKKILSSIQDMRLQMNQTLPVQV
# [5] = molecular target: T3, Ephrin type-B receptor 3 (Homo sapiens); settings: at 10 µM
# [6] = molecular target: T4, Ephrin type-B receptor 4 (Homo sapiens) (UniProt P54760); settings: at 1 µM
# T4 sequence (whole entry): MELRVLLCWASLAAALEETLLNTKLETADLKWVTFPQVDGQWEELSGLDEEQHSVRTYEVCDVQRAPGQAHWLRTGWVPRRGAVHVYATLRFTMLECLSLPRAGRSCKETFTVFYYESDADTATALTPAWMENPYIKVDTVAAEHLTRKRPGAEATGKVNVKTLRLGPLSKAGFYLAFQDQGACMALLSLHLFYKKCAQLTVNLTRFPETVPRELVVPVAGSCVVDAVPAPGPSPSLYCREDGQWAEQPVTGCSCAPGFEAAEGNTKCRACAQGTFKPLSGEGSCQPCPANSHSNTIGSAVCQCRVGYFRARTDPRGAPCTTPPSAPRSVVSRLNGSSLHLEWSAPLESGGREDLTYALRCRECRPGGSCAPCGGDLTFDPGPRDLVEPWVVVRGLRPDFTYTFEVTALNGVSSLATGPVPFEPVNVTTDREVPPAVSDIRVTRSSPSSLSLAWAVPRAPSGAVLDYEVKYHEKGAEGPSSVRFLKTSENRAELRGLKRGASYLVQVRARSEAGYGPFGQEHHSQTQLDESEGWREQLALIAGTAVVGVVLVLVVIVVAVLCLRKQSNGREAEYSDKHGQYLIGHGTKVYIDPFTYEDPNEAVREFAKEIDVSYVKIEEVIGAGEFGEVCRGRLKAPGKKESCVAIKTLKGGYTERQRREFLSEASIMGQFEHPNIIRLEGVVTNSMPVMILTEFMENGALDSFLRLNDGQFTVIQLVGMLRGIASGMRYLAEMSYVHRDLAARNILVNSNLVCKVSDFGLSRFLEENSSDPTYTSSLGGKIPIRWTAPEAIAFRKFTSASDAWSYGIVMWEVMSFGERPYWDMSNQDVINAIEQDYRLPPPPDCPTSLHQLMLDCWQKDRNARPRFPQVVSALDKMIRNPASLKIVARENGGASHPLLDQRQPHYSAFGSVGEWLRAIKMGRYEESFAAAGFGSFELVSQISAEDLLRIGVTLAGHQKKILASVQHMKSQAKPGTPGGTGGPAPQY
# [7] = molecular target: T4, Ephrin type-B receptor 4 (Homo sapiens); settings: at 10 µM
# [8] = molecular target: Receptor tyrosine-protein kinase erbB-4 (Homo sapiens) (UniProt Q15303); settings: at 1 µM
# [9] = molecular target: Receptor tyrosine-protein kinase erbB-4 (Homo sapiens) (UniProt Q15303); settings: at 10 µM
# [10] = molecular target: Focal adhesion kinase 1 (Homo sapiens) (UniProt Q05397); settings: at 1 µM
# Sequence of Focal adhesion kinase 1 (Homo sapiens) (Q05397 2-1052 limits assumed): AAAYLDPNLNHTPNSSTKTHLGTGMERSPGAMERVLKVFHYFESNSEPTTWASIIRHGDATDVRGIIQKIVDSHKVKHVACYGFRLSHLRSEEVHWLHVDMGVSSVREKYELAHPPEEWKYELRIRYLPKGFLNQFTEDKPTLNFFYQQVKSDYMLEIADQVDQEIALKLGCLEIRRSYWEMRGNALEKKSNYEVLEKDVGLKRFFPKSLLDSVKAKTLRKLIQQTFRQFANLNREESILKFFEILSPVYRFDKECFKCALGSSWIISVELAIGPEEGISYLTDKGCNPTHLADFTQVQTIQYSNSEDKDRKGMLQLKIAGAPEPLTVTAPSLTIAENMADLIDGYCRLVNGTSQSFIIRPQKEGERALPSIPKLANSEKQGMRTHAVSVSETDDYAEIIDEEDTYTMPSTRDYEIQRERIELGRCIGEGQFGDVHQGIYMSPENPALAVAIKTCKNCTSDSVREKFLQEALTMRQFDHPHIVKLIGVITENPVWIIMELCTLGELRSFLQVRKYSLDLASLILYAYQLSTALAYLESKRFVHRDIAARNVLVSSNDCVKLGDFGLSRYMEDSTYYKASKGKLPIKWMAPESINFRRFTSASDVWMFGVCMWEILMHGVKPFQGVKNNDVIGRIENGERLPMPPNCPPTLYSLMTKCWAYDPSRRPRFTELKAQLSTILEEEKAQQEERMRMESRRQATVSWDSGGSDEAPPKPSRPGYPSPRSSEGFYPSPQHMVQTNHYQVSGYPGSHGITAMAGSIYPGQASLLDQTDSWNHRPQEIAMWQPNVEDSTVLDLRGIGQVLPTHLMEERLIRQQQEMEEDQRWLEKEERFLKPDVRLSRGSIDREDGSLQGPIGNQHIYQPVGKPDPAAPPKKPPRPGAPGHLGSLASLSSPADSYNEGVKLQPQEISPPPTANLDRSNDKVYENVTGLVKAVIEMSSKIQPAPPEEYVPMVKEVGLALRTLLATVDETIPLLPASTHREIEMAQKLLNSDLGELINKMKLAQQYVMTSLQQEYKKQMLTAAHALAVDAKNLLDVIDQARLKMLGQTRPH
# Sequence of Receptor tyrosine-protein kinase erbB-4 (Homo sapiens) (Q15303 whole entry): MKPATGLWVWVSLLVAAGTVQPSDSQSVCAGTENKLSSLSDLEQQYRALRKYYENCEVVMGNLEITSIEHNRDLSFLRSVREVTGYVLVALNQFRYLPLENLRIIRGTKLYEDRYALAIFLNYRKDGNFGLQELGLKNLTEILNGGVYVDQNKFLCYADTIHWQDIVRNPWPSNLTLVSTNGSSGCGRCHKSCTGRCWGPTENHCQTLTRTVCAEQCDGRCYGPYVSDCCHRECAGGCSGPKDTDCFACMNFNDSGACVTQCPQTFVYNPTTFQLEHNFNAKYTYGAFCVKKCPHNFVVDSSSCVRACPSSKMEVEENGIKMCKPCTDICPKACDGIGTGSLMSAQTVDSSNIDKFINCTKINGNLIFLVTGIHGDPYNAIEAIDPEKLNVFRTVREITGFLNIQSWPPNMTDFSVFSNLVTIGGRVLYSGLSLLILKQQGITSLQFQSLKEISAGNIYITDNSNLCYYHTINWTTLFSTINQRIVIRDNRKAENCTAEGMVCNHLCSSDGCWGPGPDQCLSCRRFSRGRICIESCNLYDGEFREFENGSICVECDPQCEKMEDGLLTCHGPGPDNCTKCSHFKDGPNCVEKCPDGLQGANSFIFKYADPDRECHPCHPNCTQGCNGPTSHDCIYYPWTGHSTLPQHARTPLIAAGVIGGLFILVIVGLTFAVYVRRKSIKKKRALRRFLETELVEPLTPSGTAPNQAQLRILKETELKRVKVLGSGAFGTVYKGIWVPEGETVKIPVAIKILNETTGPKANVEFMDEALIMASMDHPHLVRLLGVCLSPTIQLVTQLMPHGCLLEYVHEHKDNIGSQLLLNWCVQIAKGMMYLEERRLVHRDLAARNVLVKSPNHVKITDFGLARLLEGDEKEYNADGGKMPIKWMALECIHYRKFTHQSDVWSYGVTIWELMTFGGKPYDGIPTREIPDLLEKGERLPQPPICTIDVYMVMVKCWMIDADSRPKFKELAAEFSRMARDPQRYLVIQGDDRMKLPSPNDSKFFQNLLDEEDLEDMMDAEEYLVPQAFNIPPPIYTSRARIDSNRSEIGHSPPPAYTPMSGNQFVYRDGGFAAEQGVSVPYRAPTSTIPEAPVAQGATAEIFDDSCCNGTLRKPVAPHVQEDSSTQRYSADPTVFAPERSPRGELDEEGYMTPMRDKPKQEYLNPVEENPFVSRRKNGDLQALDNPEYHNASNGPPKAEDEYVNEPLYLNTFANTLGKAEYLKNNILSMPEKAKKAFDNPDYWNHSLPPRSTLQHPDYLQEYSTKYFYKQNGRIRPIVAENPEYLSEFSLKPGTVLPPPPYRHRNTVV
smiles,measurement,setting,value
O=c1[nH]c2ccccc2n1C1CCN(Cc2ccc(-c3nc4cc5[nH]cnc5cc4nc3-c3ccccc3)cc2)CC1,residual activity,[1],76%
same,residual activity,[2],119%
same,residual activity,[3],90%
same,residual activity,[4],123% (inactive)
same,residual activity,[5],105%
same,residual activity,[6],109%
same,residual activity,[7],117%
same,residual activity,[8],99%
same,residual activity,[9],61%
same,residual activity,[10],143%
